This is a sample that favours compounds with a hit; in the whole collection about 7.4% have one here.
Luc counter: counter-screen: inhibitors of Kinase-Glo firefly luciferase | 200,000 tested, 0.28% active | Kinase-Glo luciferase, ATP luminescence, 8 min | Q27757 | AID 1379 | Potency, µM (series often up to 38.3 µM), for the others: top-dose activity change, negative = inhibition, most hits filed as inhibitors; further: on the % scale 0 is the no-effect control and ±100 the full control effect; nearly all actives have a fitted effect of over 60% in size
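Compounds were added to a substrate mix at pH 7.2 (50 mM imidazole, 10 uM ATP, within the enzyme's linear range), followed by Kinase-Glo detection reagent; luminescence was measured after 8 minutes at ambient temperature.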
ELG1 genotoxic: genotoxicity induction in ELG1-luciferase HEK293T cells. HEK293T ELG1-luciferase reporter, luminescence, 16 h. Potency, µM (highest dose often 46 µM), for inactives: top-dose activity change, positive = activation, actives largely listed as activators. 330,000 tested, 1.3% active; further: % of control where 0% means no effect; nearly all actives have a fitted effect of over 60% in size
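HEK293T cells expressing luciferase-tagged ELG1 were exposed to compound or DMSO vehicle for 16 hr at 37 °C and 5% CO2. Luciferase activity was then measured with ONE-Glo after 30 min at room temperature.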
NPC1 promoter act: NPC1 promoter activation. Huh7 NPC1 promoter luciferase reporter, 24 h. Potency, µM (doses to about 9.22 µM), for inactives: at the top dose activation, most hits filed as activators. 320,000 tested, 2.4% active. AID 485313; further: % of control where 0% means no effect; nearly all actives have a fitted effect of over 60% in size
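Quantitative HTS used a cell-based reporter: Huh7 cells stably bearing the NPC1 promoter upstream of luciferase were treated with compounds for 24 h, and promoter activation was read as luminescence.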
FLuc modulator: counter-screen for miR-21 project: firefly luciferase inhibitors or activators. purified FLuc, Km substrates, luminescence inhibition. Potency, µM (highest dose often 57.5 µM), without a hit: at the top dose activity change, negative = inhibition, most hits filed as inhibitors. 360,000 tested, 6.9% active;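 further: plate controls were vehicle for no effect and reference inhibitor for full effect; nearly all actives have a fitted effect of over 55% in size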
Target sequence (P08659 whole entry, looked up): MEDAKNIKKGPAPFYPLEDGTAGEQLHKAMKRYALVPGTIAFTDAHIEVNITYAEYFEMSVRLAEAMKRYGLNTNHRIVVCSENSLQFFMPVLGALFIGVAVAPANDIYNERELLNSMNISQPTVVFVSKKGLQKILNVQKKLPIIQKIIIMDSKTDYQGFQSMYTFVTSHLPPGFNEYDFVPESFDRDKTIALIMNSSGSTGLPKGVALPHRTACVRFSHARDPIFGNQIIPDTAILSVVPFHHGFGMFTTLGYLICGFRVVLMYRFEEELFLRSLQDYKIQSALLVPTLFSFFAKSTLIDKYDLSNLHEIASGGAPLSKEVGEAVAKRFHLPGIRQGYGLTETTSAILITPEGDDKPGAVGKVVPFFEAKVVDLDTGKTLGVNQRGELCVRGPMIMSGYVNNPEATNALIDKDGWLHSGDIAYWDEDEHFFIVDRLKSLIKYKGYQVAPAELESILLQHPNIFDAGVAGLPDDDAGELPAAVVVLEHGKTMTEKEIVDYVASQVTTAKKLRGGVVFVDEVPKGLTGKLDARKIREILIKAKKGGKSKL
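Purified P. pyralis luciferase, 10 nM final, with Km-level 10 uM D-luciferin and 10 uM ATP in 50 mM Tris acetate pH 7.5, 10 mM Mg acetate, 0.01% Tween-20, 0.05% BSA; 6-point qHTS titration about 60 µM downward; luminescence read.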
SMN2 splice up: SMN2 splice variant enhancement. 210,000 tested, 2.8% active. HEK293 SMN2-luciferase splicing reporter, luminescence, 30-36 h. Potency, µM (titrated, usually from 46.1 µM), for the others: top-dose activity change, positive = activation, most hits filed as activators; further: % of control where 0% means no effect; nearly all actives have a fitted effect of over 55% in size
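HEK293 cells carry an SMN2 […]–luciferase reporter in which exon 7 inclusion puts luciferase in frame. Cells were plated 10-12 h before compound addition, then incubated 30-36 h at 37C. ONE-Glo luminescence was read; sodium butyrate at 4.5 mM final served as control.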
Rab9 promoter act: activators of Rab9 promoter. Huh7 Rab9 promoter-luciferase reporter, luminescence, 24 h. Potency, µM (highest dose often 9.22 µM), without a hit: at the top dose activation, negative = inhibition, actives largely listed as activators. 320,000 tested, 2.8% active; further: % of control where 0% means no effect; nearly all actives have a fitted effect of over 60% in size
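Huh7 cells stably carrying Rab9 promoter–luciferase reporter, plated 1500 cells/well, compound added after 2 h and incubated 24 h at 37 °C; luciferase luminescence then read after 10 min with detection reagent.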
Starred values were filed as active, the others as inactive; ? = inconclusive; . = no result shown. The call rests on the fitted dose curve; in most records, active means well fitted curve in the direction sought with a large enough effect; inconclusive means small, poorly fitted or top-dose-only effect, or another doubt; inactive means no such curve, though single readings can be large; an effect the other way counts as inactive or inconclusive. Potency means the concentration at half of the fitted maximal effect.

SMILES | Luc counter | ELG1 genotoxic | NPC1 promoter act | FLuc modulator | SMN2 splice up | Rab9 promoter act
O=C(O/N=C1\CCCc2ccccc21)c1ccc(F)cc1 | -16% | ? | 7% | 0.21µM* | 12% | -4%
CC(Cc1ccco1)NC(=O)c1ccc(C(F)(F)F)cc1 (stereo not drawn) | . | 8.2µM* | 0.71µM* | 6.7µM* | . | 1µM*
COc1ccc(CCNC(=O)Cn2c(=O)n(-c3cc(OC)c(OC)c(OC)c3)c(=O)c3ccccc32)cc1OC | . | . | . | 3% | -1% | .
O=C(O)c1ccc(NC(=O)c2ccc3c(c2)C(=O)N(c2ccccc2)C3=O)cc1 | . | 3% | -2% | 15µM* | . | 0%
Cc1ccc(S(=O)(=O)N2[C@@H](c3cccc(C)c3)C(C(=O)O)=C[C@H]2C(C)(C)C)cc1 | . | -3% | . | . | . | .
COc1ccc(/C=C/C(=O)c2ccc(Cl)cc2)c(OC)c1 | 5% | ? | 16% | 2.1µM* | -20% | 2%
Cc1ccn2cc(-c3cccc(NC(=O)c4ccccc4)c3)nc2c1 | -19% | 1% | 3% | 4.3µM* | ? | 22%
CC(=O)Nc1ccc(N(C(=O)CNC(=O)c2cccs2)C(C(=O)NCC2CCCO2)c2ccccc2)cc1 (stereo not drawn) | . | -2% | -2% | -2% | . | 0%
COC(=O)C(C)NC(=O)c1ccc(C(C)(C)C)cc1 (stereo not drawn) | -4% | 17% | 21% | 19µM* | ? | 22%
Clc1ccc(/C=C\c2nccc3c2[nH]c2ccccc23)cc1 | -2% | 17% | 27% | 3.8µM* | 10% | 21%
CCOC(=O)c1sc(=NC(=O)/C=C/c2ccccc2)n(C)c1C | 4% | 15% | ? | -7% | 30% | 1.6µM*
CC1Cc2cc(/C(O)=C3/C(=O)C(=O)N(CCCn4ccnc4)C3c3ccco3)ccc2O1 (stereo not drawn) | 2% | ? | ? | 15µM* | -14% | 2.8µM*
O=C(NCc1ccco1)c1cc(-c2cccc(Cl)c2)on1 | -2% | ? | 24% | -4% | -6% | 24%
O=C(OCCN1CCN(C2=NS(=O)(=O)c3ccccc32)CC1)c1ccccc1F | . | -1% | 0% | -2% | . | 6%
CCC(NC(=O)c1cc(COc2cc(C)c(Cl)c(C)c2)on1)c1ccncc1 (stereo not drawn) | . | -6% | -6% | 3% | . | -1%
COc1cc(/C=N/Nc2ccccn2)ccc1OCC(C)C | 1% | 15% | ? | 2.7µM* | ? | ?
O=C(Nc1ccc2c(c1)OCCO2)c1cc2sccc2n1Cc1ccccc1 | 1% | -1% | 24% | 21µM* | 10% | ?
COc1ccccc1C(=O)Nc1cccc(NC(C)=O)c1 | -1% | -1% | 0% | ? | -11% | -5%
COc1cccc(/C=C/C(=O)c2ccc(NS(=O)(=O)c3ccc(C)cc3)cc2)c1 | -1% | 0% | -5% | 13µM* | -48% | -13%
COc1ccccc1/C=N\N=C(\N)c1ccccn1 | 7% | ? | ? | 6.7µM* | 16µM* | 2.2µM*
CCOC(=O)C1CCCN(S(=O)(=O)CCNC(=O)c2ccc3c(c2)OCO3)C1 (stereo not drawn) | . | -2% | -3% | 1% | . | -4%
OCCCCNCc1ccc(OCc2ccc(Cl)cc2Cl)cc1 | -6% | -3% | 1% | -5% | -8% | -5%
COc1ccc(Cn2c(CCC(=O)NCCC(C)C)nc3ncccc3c2=O)cc1 | . | 2% | -2% | -3% | . | -2%
COc1cc(C(=O)Nc2ccc(-c3nc4cc(C)c(C)cc4o3)cc2)cc(OC)c1OC | . | . | . | -1% | 6% | .
CCn1c2ccccc2c2cc(NC(=O)COC(=O)c3ccccc3F)ccc21 | -1% | ? | -2% | -1% | -51% | -5%
SMILES | Luc counter | ELG1 genotoxic | NPC1 promoter act | FLuc modulator | SMN2 splice up | Rab9 promoter act
O=C(CC(=O)c1ccccc1)Nc1ccc(Cl)cc1 | . | 13% | ? | 15µM* | . | ?
Cc1ccc2oc(-c3ccc(C)c(NC(=O)c4ccc(-c5ccccc5[N+](=O)[O-])o4)c3)nc2c1 | . | . | . | 11µM* | -24% | .
Cc1ccc(OCCNC(=O)c2ccc3ccccc3n2)cc1 | . | 21% | -6% | ? | . | 3%
O=C(CCCCl)NC(=S)Nc1ccc(CN2CCOCC2)cc1 | . | 6% | -4% | 6% | . | 6%
CCN(CC)c1ccc(/C=N/NC(=O)c2nnn(-c3nonc3N)c2C(C)C)c(O)c1 | . | -10% | -14% | 19µM* | . | -34%
O=C(N/N=C/c1cc2c(cc1[N+](=O)[O-])OCO2)c1ccc2c(c1)OCO2 | . | 0% | 3% | ? | . | 5%
CCCc1nnc(NC(=O)c2c(O)c3c([nH]c2=O)CCCC3)s1 | 14% | 3% | 28% | 2% | 11% | ?
COc1ccc(NC(=O)CN2CCN(C3c4ccccc4-c4ccccc43)CC2)cc1 | 0% | -6% | 3% | -3% | 0% | -1%
O=C(Nc1nc(-c2cccs2)cs1)c1cccc(S(=O)(=O)N2CCCCCC2)c1 | -1% | 9% | -8% | 15µM* | -68% | ?
COc1ccc(OCC(=O)O/N=C(\N)c2ccc(OC)cc2)cc1 | . | -3% | 3% | ? | . | -1%
O=C(N/N=C/c1cc([N+](=O)[O-])ccc1O)c1c[nH]c2ccccc12 | . | 15% | 0% | -9% | . | -3%
Cc1nc(NC(=O)/C=C/c2ccco2)sc1C | -3% | ? | -4% | ? | 11µM* | -6%
CCCCCc1nnc(NC(=O)C2=COCCO2)s1 | . | ? | 2.8µM* | 19µM* | . | 2.2µM*
COc1ccc(CNc2ncncc2-c2ccccc2Cl)c(OC)c1 | -1% | . | . | . | -2% | .
CCOC(=O)Cn1cc(C(=O)c2cccs2)c2ccccc21 | 0% | -2% | 2% | ? | 0.14µM* | -5%
CC(C)(C)c1ccc(C(=O)C2CCCN(C(=O)c3ccccn3)C2)cc1 (stereo not drawn) | . | 16% | 2% | -11% | . | -10%
O=C(/C=C/c1ccco1)Nc1ccc2nn(-c3ccccc3)nc2c1 | 0% | 1% | 22% | -18% | 16% | ?
COc1ccc(NC(=O)CC2Oc3ccccc3NC2=O)c(OC)c1 (stereo not drawn) | . | -1% | 1% | -3% | . | -3%
O=C(O)c1ccc(-c2nc(-c3ccccc3Cl)cs2)cc1 | -8% | ? | ? | 17µM* | 18µM* | ?
COc1ccc(NC(=S)c2ccc(N(C)C)cc2)cc1 | 0% | ? | 4µM* | 2.1µM* | 11µM* | 1.3µM*
NC(=S)N/N=C/c1ccc(C23CC4CC(CC(C4)C2)C3)cc1 | . | ? | -1% | 21µM* | . | -7%
CCOc1ccc(C(=O)N/N=C(\c2ccccc2)c2ccccn2)cc1 | 0% | 6% | -22% | 19µM* | -63% | -19%
CCC(C(=O)OC)n1nnc2sc(-c3ccccc3)cc2c1=O (stereo not drawn) | . | . | . | 19µM* | -1% | .
